Shown are actives, neighbours in structure and some others; about 19% of the full set was active somewhere.
IL-1B inflam inh: inhibitors of inflammasome signaling (IL-1 beta secretion) | THP-1 LPS/ATP IL-1B secretion, AlphaLISA, 16 h; stronger effect = lower value | activity change, % at 57.5 µM | 360,000 compounds, 4.7% hits; in the data active = activity change below about -50%; inconclusive = mostly about -30% to -49%; note: % is set by controls: 0 for no effect and ±100 for the full control effect
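THP-1 cells pretreated 1 hr with compounds (up to 57.5 uM final), then stimulated with LPS (250 ng/mL final) plus ATP (1.25 mM final); secreted IL-1B measured by AlphaLISA after 16 hr, decreased signal indicating inhibition.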
TDP1 cell noCPT: qHTS for Inhibitors of human tyrosyl-DNA phosphodiesterase 1 (TDP1): qHTS in cells in absence of CPT. DT40 Tdp1-/- hTDP1 cells, no CPT, ATP luminescence, 48 h. Potency, µM (doses to about 46.2 µM), for the others: at the top dose activity change, negative = growth inhibition, usual class: inhibitors. 420,000 compounds, 15% hits. AID 686978, 2013; note: potency is the fitted concentration of half-maximal effect; % is set by controls: 0 for no effect and ±100 for the full control effect; nearly all actives have a fitted effect of over 55% in size
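DT40 Tdp1-/-;hTDP1 cells, no CPT (DMSO vehicle only), 400 cells/well; compounds pin-transferred; ≥48 hr, 37 °C; CellTiter-Glo 30 min RT dark, luminescence read.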
BCR signal inh: blocks chronic active B-cell receptor signaling | ABC-DLBCL IkBa-CBG/CBR reporter, luminescence ratio, 4 h | 340,000 compounds, 0.05% hits | Potency, µM (top dose mostly 46.1 µM), without a hit: top-dose activity change, negative = inhibition, actives largely listed as inhibitors; active = well fitted inhibition curve with a large enough effect in the signal ratio, with a control signal flat, not every such curve was filed as active; inconclusive = small, poorly fitted or top-dose-only effect, or effect the other way, or a change in a side signal; the % refers to the signal ratio;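 note: potency is the fitted concentration of half-maximal effect; plate controls were basal doxycycline-induced cells for no effect and cells given 10 µM MG132 for full effect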
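TMD8 human ABC-DLBCL cells with doxycycline-inducible IκBα–green luciferase fusion and unfused red luciferase, in 0.5% FBS medium; compounds up to 46 uM, 4 h at 37C. Green/red luminescence ratio, filter-overlap corrected, fitted to concentration-response curves.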
MCF10A rerep: inducers of DNA re-replication in MCF 10A breast cells; MCF 10A DNA re-replication, Hoechst nuclear intensity, 48 h; 350,000 compounds, 2.9% hits; Potency, µM (titrated, usually from 46.1 µM), for the others: at the top dose activity, positive = re-replication, actives largely listed as activators; note: potency is the fitted concentration of half-maximal effect; % of control where 0% means no effect; nearly all actives have a fitted effect of over 50% in size
SW480 rerep: DNA re-replication induction in SW480 cells; 340,000 compounds, 1.8% hits; AID 624297; SW480 DNA re-replication, Hoechst DNA content imaging, 48 h; Potency, µM (highest dose often 46.1 µM), without a hit: at the top dose re-replication activation, hits mostly activators; note: potency is the fitted concentration of half-maximal effect; % of control where 0% means no effect; nearly all actives have a fitted effect of over 55% in size
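Per well, 250 cells were exposed to pinned compound for 48 hr. Nuclear DNA was visualised with Hoechst (40 min, 37 C) and total object intensity recorded by fluorescence scanning.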
DT40 TDP1 CPT: DT40-hTDP1 cell growth loss with CPT; AID 686979; 420,000 compounds, 12% hits; chicken DT40 Tdp1-/-;hTDP1 cells + 20 nM CPT, ATP luminescence, 48 h; Potency, µM (series often up to 46.2 µM), inactives show at the highest dose activity change, negative = growth inhibition, usual class: inhibitors; note: potency is the fitted concentration of half-maximal effect; % is set by controls: 0 for no effect and ±100 for the full control effect; nearly all actives have a fitted effect of over 55% in size
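Chicken DT40 Tdp1-/- cells stably complemented with human TDP1 were seeded at 400 cells/well in medium containing 20 nM camptothecin, exposed to pin-transferred compounds, and grown at 37 °C for at least 48 hr. Viability was read as ATP luminescence.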
* marks the source's active call; other numbers are inactive results; u = inconclusive; x = no result given; [ ] = dose if it differs, or a comment. Unless noted, calls come from the whole dose curve; as a rule, active = well fitted curve in the direction sought with a large enough effect; inconclusive = small, poorly fitted or top-dose-only effect, or another doubt; inactive = no such curve, though single readings can be large; an effect the other way counts as inactive or inconclusive.

SMILES | IL-1B inflam inh | TDP1 cell noCPT | BCR signal inh | MCF10A rerep | SW480 rerep | DT40 TDP1 CPT
Cc1cc(=O)[nH]c(-n2nc(C)cc2C)n1 | 16 | 23µM* | u | 4% | -4% | 23µM*
COC(=O)CCCn1cc(CN(C)C2CN(Cc3cn(CCCC(=O)OC)nn3)S(=O)(=O)C2)nn1 (configuration not stated) | 28 | -15% | x | x | x | -15%
Cc1ccccc1OCC(O)CN(CCO)Cc1ccccc1 (configuration not stated) | -7 | -9% | u | -10% | 0% | -4%
O=S(=O)(c1ccc(N2CCN(Cc3ccccc3)CC2)nc1)N1CCCC1 | 4 | u | -14% | 22% | -4% | 16µM*
CCCN1CCC(C(=O)NC(c2ccc(F)cc2)c2ncccc2C)CC1 (configuration not stated) | -5 | -26% | x | x | x | u
FC(F)(F)c1ccc(/C=N/n2c(C3CCCCC3)n[nH]c2=S)cc1 | -10 | u | u | 23µM* | -8% | u
COc1ccc(-c2coc3ccc(OC4OC(COC(C)=O)C(OC(C)=O)C(OC(C)=O)C4OC(C)=O)cc3c2=O)cc1 (configuration not stated) | x | 1.1µM* | x | x | x | 2.7µM*
COc1cccc(CC(=O)Nc2sc3c(c2C(N)=O)CCCC3)c1 | 31 | u | -11% | 22% | 1% | -25%
CCOc1ccc(-c2noc(-c3csc([C@@H]4O[C@H](CO)[C@H](O)[C@H](O)[C@H]4O)n3)n2)cc1 | 11 | 2% | x | x | x | 6%
CCn1cc(C(=O)N2CCc3ccccc32)c(=O)c2cc(S(=O)(=O)N3CCCC3)ccc21 | 1 | -12% | -3% | u | -3% | -21%
COc1ccc(C2CC(=O)c3cc(-c4nc(-c5ccc(Cl)cc5)cs4)c(=O)[nH]c3C2)cc1 (configuration not stated) | x | -27% | x | x | x | -6%
CC(C)C[C@H](NC(=O)c1cc2cc(Cl)ccc2n1C)C(=O)N1CCC(C(=O)O)CC1 | 12 | -19% | 7% | 7% | -2% | -26%
O=C(Nc1ccc2[nH]c3c(c2c1)CCCC3)c1ccco1 | -6 | 21µM* | u | -1% | -2% | u
O=C(Cc1cccc(NC(=O)C2CCCN(C(=O)C3CCC3)C2)c1)Nc1cccc(C(=O)N2CCCC2)c1 (configuration not stated) | -5 | -24% | 0% | 21% | 1% | -25%
O=C(c1ccc(Cn2c(=O)[nH]c3ccccc3c2=O)cc1)N1CCN(c2ccccn2)CC1 | u | 23µM* | -5% | -1% | -6% | u
O=C(CCn1c(=O)c2sccc2n(Cc2cccc(F)c2)c1=O)NCc1ccc2c(c1)OCO2 | x | 1% | x | x | x | -3%
COc1ccc(-c2ccc3[nH]c4c(c3c2)CCN2C(=O)[C@@H]([C@H](C)O)[C@@H](N(C)C(=O)Nc3ccccc3)C[C@@H]42)cc1 | -26 | 6.5µM* | x | x | x | 13µM*
O=S(=O)(CS(=O)(=O)c1ccc(Cl)cc1)c1ccc(Cl)cc1 | x | -8% | 7% | 21µM* | -15% | 2%
Cc1ccc(Nc2nc(Cl)nc(NC(C)(C)C)n2)cc1 | -15 | 23µM* | u | -1% | 0% | u
COc1ccc(S(=O)(=O)Nc2cccc(-c3ccc4nncn4n3)c2)cc1 | 27 | 2.6µM* | u | 5.8µM* | 3.5µM* | 3.7µM*
O=C(Nc1ccccc1)N1CCN(c2ccc(C(F)(F)F)cn2)CC1 | u | 23µM* | 0% | 1% | -5% | 7.3µM*
CCOC(=O)c1cnc2ccc(OCC)cc2c1N(C)Cc1ccccc1 | -71* | 23µM* | -2% | u | 9% | u
COc1ccc(NC(=O)CSCC(=O)N2CCN(C(=O)c3ccco3)CC2)cc1 | 1 | 12% | 0% | -3% | -9% | -23%
COC(=O)c1ccc(OCC2c3cc(OC)c(OC)cc3CCN2C(=O)c2ccco2)cc1 (configuration not stated) | -53* | 21µM* | u | u | -7% | 23µM*
Sc1oc(-c2ccccc2)cc1C=Nc1ccccc1 | 0 | 16µM* | u | u | 13µM* | 5.8µM*
SMILES | IL-1B inflam inh | TDP1 cell noCPT | BCR signal inh | MCF10A rerep | SW480 rerep | DT40 TDP1 CPT
CCOc1cc(/C=C2\N=C(C)OC2=O)cc(Cl)c1OCC(=O)OC | -10 | u | x | 0% | u | u
CN(C)CCNS(=O)(=O)c1ccc(N2CCc3ccccc32)c([N+](=O)[O-])c1 | -23 | 26µM* | -4% | u | 5% | 16µM*
COc1ccccc1CNS(=O)(=O)c1c(C)cc(C)cc1C | 17 | u | x | x | x | u
CCc1ccccc1NC(=O)Cn1c(SCc2ccc(F)cc2)nc2ccncc21 | x | 0% | x | x | x | -22%
O=C(CN1CCSC1=O)Nc1ccc(N2CCOCC2)cc1 | 2 | -19% | 8% | 10% | -77% | 0%
Cc1ccc(C(=O)Nc2nnc(S(=O)(=O)N3CCc4ccccc43)s2)cc1 | x | -25% | x | x | x | -24%
CC(=O)N1CCN(C(=O)c2cccc(S(=O)(=O)N3CCN(c4ccc(F)cc4)CC3)c2)CC1 | 8 | -14% | 12% | 5% | 0% | -27%
Cc1cc2nc(N=C(N)N)nc(C)c2cc1C | -78* | 8.2µM* | -6% | u | 18µM* | 15µM*
CCOc1ccccc1NC(=O)Nc1cccc(C(C)=O)c1 | -6 | -30% | -3% | 1% | -9% | 29µM*
Cc1cccc(NC2SC(=O)NC2=O)c1 (configuration not stated) | 4 | 16% | -3% | 2% | -4% | 8%
COc1ccc(CCNC(=O)c2cccc(S(=O)(=O)N3CCc4ccccc4C3)c2)cc1 | u | u | 0% | u | -2% | u
COc1ccc(CCNC(=O)Cn2c(=O)nc(-c3ccccc3)c3ccccc32)cc1OC | x | -25% | x | x | x | -10%
COc1cccc(CC(=O)OCC(=O)NCCc2ccc(F)cc2)c1 | 11 | 13% | 1% | 0% | -13% | 6%
COCC(=O)Nc1cc(C(=O)N2CCN(c3ccc(Cl)cn3)CC2)c2c(c1)nc(C1CCC1)n2C | x | -11% | x | x | x | -16%[9.04 µM]

Screens: PubChem, National Center for Advancing Translational Sciences (NCATS)
